In PubChem BioAssay (NCATS):
Several values for one entry are separate records, joined by “and”; a condition that tells them apart may be missing. Identical values can stand only once. Records with an inconclusive call do not appear. Activity calls are given as the source filed them. Unless noted, the call rests on the fitted dose curve; in most records, active means well fitted curve in the direction sought with a large enough effect; inconclusive means small, poorly fitted or top-dose-only effect, or another doubt; inactive means no such curve, though single readings can be large; an effect the other way counts as inactive or inconclusive.

Key:
JEG-3 = assay: Primary qHTS to identify gynecologic anti-cancer compounds using libraries of approved drugs and bioactive compounds (AID 1345084); settings: Gynecologic cancer cell panel viability, ATPlite luminescence, 48 h; series mostly up to 57.5 µM; further: on the % scale 0 is the no-effect control and ±100 the full control effect; nearly all actives have a fitted effect of over 55% in size
Summary of the method: (§1)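 Luminescence from the ATPlite ATP-monitoring reagent indicates viable cell number; lower signal means cytotoxicity. Cells received compound 16 h after seeding and were exposed for 48 h across five concentrations.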

OV90 = assay: as above; settings: Gynecologic cancer cell panel viability, ATPlite luminescence, 48 h; series mostly up to 57.5 µM
Summary of the method: as §1

PA-1 = assay: as above; settings: Gynecologic cancer cell panel viability, ATPlite luminescence, 48 h; series mostly up to 57.5 µM
Summary of the method: as §1

SKOV3 = assay: as above; settings: Gynecologic cancer cell panel viability, ATPlite luminescence, 48 h; series mostly up to 57.5 µM
Summary of the method: as §1

Tov-21-G = assay: as above; settings: Gynecologic cancer cell panel viability, ATPlite luminescence, 48 h; series mostly up to 57.5 µM
Summary of the method: as §1

Tov112D = assay: as above; settings: Gynecologic cancer cell panel viability, ATPlite luminescence, 48 h; series mostly up to 57.5 µM
Summary of the method: as §1

[1] = Drug repurposing screens with cells derived from glioblastoma tumor samples (AID 1345199); settings: GBM patient neurospheres viability, ATP luminescence, 48 h; further: on the % scale 0 is the no-effect control and ±100 the full control effect; nearly all actives have a fitted effect of over 40% in size
Summary of the method: (§2)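 Primary testing used CD133+ neurospheres from four GBM patients, seven concentrations, 48 h exposure and ATP-based viability; confirmation added three slower-growing patient lines.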

astro = assay: as above; settings: viability, ATP luminescence, 48 h; series mostly up to 45.9 µM
Summary of the method: as §2

[2] = target: Nuclear receptor subfamily 1 group I member 2 (Rattus norvegicus) (UniProt Q9R1A7); assay: qHTS assay for small molecule activators of the rat pregnane X receptor (rPXR) signaling pathway (AID 651751; call rule not given here; further: 0% is about no effect); settings: rPXR reporter cells, luciferase (One-Glo), 24 h
Nuclear receptor subfamily 1 group I member 2 (Rattus norvegicus), sequence (Q9R1A7 whole entry, looked up): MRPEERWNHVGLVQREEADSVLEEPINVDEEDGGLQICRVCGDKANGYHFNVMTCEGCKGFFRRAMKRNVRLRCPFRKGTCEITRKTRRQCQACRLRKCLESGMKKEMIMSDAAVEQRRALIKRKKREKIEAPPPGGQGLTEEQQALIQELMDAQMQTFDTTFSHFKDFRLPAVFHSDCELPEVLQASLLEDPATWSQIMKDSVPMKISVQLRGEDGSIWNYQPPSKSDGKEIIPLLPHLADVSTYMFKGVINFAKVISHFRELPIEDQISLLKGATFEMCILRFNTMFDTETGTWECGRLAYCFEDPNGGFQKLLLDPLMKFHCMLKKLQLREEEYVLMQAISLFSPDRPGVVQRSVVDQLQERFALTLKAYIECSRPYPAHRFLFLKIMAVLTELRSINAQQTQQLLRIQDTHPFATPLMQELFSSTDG

[3] = at 45.9 µM (top of the series), tumour line B
[4] = at 45.9 µM (top of the series), tumour line D
[5] = at 46 µM (top of the series), tumour line A
[6] = at 46.1 µM (top of the series), tumour line C
[7] = at 20 µM (top of the series), tumour line C
[8] = at 21.2 µM (top of the series), tumour line B
[9] = at 21.2 µM (top of the series), tumour line D
[10] = at 21.3 µM (top of the series), tumour line A

CCN(CC)C(=O)c1cccc(C)c1
inactive: outcome (JEG-3) | Potency (OV90) | outcome (PA-1) | outcome (SKOV3) | outcome (Tov-21-G) | outcome (Tov112D) | activity, negative = cell killing [1, 3] -13.5% | activity, negative = cell killing [1, 4] -4.13% | activity, negative = cell killing [1, 5] -18.8% | activity, negative = cell killing [1, 6] -13.4% | outcome (astro) | max response [2] 1.44% and 0.626%

CC(=O)Nc1ccccc1
inactive: outcome (JEG-3) | Potency (OV90) | outcome (PA-1) | outcome (SKOV3) | outcome (Tov-21-G) | outcome (Tov112D) | activity, negative = cell killing [1, 3] -6.03% | activity, negative = cell killing [1, 4] -14.5% | activity, negative = cell killing [1, 5] -21.5% | activity, negative = cell killing [1, 6] 6.02% | outcome (astro) | max response [2] 2.33%

O=C(O)c1ccc[n+]([O-])c1
inactive: outcome (JEG-3) | Potency (OV90) | outcome (PA-1) | outcome (SKOV3) | outcome (Tov-21-G) | outcome (Tov112D) | activity, negative = cell killing [1, 3] -13.5% | activity, negative = cell killing [1, 4] 12.2% | activity, negative = cell killing [1, 5] -25.2% | activity, negative = cell killing [1, 6] -21.7% | outcome (astro)

COc1ccc(-c2cc(=O)c3c(O)cc(O[C@@H]4O[C@H](CO[C@@H]5O[C@@H](C)[C@H](O)[C@@H](O)[C@H]5O)[C@@H](O)[C@H](O)[C@H]4O)cc3o2)cc1O
inactive: outcome (JEG-3) | Potency (OV90) | outcome (PA-1) | outcome (SKOV3) | outcome (Tov-21-G) | outcome (Tov112D) | activity, negative = cell killing [1, 3] -6.79% | activity, negative = cell killing [1, 4] 0.355% | activity, negative = cell killing [1, 5] -29.8% | activity, negative = cell killing [1, 6] 3.81% | outcome (astro)

CC(=O)OC[C@H]1O[C@@](COC(C)=O)(O[C@H]2O[C@H](COC(C)=O)[C@@H](OC(C)=O)[C@H](OC(C)=O)[C@H]2OC(C)=O)[C@@H](OC(C)=O)[C@@H]1OC(C)=O
inactive: outcome (JEG-3) | Potency (OV90) | outcome (PA-1) | outcome (SKOV3) | outcome (Tov-21-G) | outcome (Tov112D) | activity, negative = cell killing [1, 3] -8.85% | activity, negative = cell killing [1, 4] -9.16% | activity, negative = cell killing [1, 5] -28.7% | activity, negative = cell killing [1, 6] 2.01% | outcome (astro)

Cc1c(C)c2c(c(C)c1OC(=O)c1cccnc1)CC[C@@](C)(CCC[C@H](C)CCC[C@H](C)CCCC(C)C)O2
inactive: outcome (JEG-3) | Potency (OV90) | outcome (PA-1) | outcome (SKOV3) | outcome (Tov-21-G) | outcome (Tov112D) | activity, negative = cell killing [1, 3] -11.4% | activity, negative = cell killing [1, 4] -0.0875% | activity, negative = cell killing [1, 5] -9.82% | activity, negative = cell killing [1, 6] -12.2% | outcome (astro)

CCN(CC)CCOC(=O)C(c1ccccc1)c1ccccc1
inactive: outcome (JEG-3) | Potency (OV90) | outcome (PA-1) | outcome (SKOV3) | outcome (Tov-21-G) | outcome (Tov112D) | activity, negative = cell killing [1, 3] -13.3% | activity, negative = cell killing [1, 4] -3.55% | activity, negative = cell killing [1, 5] -25.1% | activity, negative = cell killing [1, 6] -20.1% | outcome (astro)

Cc1c(C(=O)NCCO)[n+](=O)c2ccccc2n1[O-]
inactive: outcome (JEG-3) | Potency (OV90) | outcome (PA-1) | outcome (SKOV3) | outcome (Tov-21-G) | outcome (Tov112D) | activity, negative = cell killing [1, 3] -6.85% | activity, negative = cell killing [1, 4] -27.6% | activity, negative = cell killing [1, 5] -29.3% | activity, negative = cell killing [1, 6] -6.62% | outcome (astro) | max response [2] 1.89%

COc1ccccc1OCC(O)CO (stereo unspecified)
inactive: outcome (JEG-3) | Potency (OV90) | outcome (PA-1) | outcome (SKOV3) | outcome (Tov-21-G) | outcome (Tov112D) | activity, negative = cell killing [1, 7] 14.1% | activity, negative = cell killing [1, 8] -4.78% | activity, negative = cell killing [1, 9] -22.3% | activity, negative = cell killing [1, 10] -18.5% | outcome (astro)

N[C@@H](Cc1ccc(O)cc1)C(=O)O
inactive: activity change, negative = cytotoxicity (JEG-3) 4.09% [at 11.6 µM] | activity change, negative = cytotoxicity (OV90) 9.24% [at 11.6 µM] | activity change, negative = cytotoxicity (PA-1) 1.05% [at 11.6 µM] | activity change, negative = cytotoxicity (SKOV3) -0.073% [at 11.6 µM] | activity change, negative = cytotoxicity (Tov-21-G) 5.15% [at 11.6 µM] | activity change, negative = cytotoxicity (Tov112D) 8.21% [at 11.6 µM] | activity, negative = cell killing [1, 3] -2.51% | activity, negative = cell killing [1, 4] -14.6% | activity, negative = cell killing [1, 5] -11% | activity, negative = cell killing [1, 6] 37.9% | outcome (astro)

C[N+]1(C)CCCC(OC(=O)C(O)(c2ccccc2)c2ccccc2)C1 (stereo unspecified)
inactive: outcome (JEG-3) | Potency (OV90) | outcome (PA-1) | outcome (SKOV3) | outcome (Tov-21-G) | outcome (Tov112D) | activity, negative = cell killing [1, 7] -3.92% | activity, negative = cell killing [1, 8] -7.65% | activity, negative = cell killing [1, 9] 4.26% | activity, negative = cell killing [1, 10] -24.7% | outcome (astro)

CC1(C)S[C@@H]2[C@H](NC(=O)C(C(=O)O)c3ccccc3)C(=O)N2[C@H]1C(=O)O (stereo partly specified)
inactive: outcome (JEG-3) | Potency (OV90) | outcome (PA-1) | outcome (SKOV3) | outcome (Tov-21-G) | outcome (Tov112D) | activity, negative = cell killing [1, 3] 2.69% | activity, negative = cell killing [1, 4] -6.27% | activity, negative = cell killing [1, 5] -8.84% | activity, negative = cell killing [1, 6] 7.57% | outcome (astro)

CO[C@@]1(NC(=O)C(C(=O)O)c2ccc(O)cc2)C(=O)N2C(C(=O)O)=C(CSc3nnnn3C)CO[C@@H]21 (stereo partly specified)
inactive: outcome (JEG-3) | Potency (OV90) | outcome (PA-1) | outcome (SKOV3) | outcome (Tov-21-G) | outcome (Tov112D) | activity, negative = cell killing [1, 7] -17.7% | activity, negative = cell killing [1, 8] -0.689% | activity, negative = cell killing [1, 9] -3.96% | activity, negative = cell killing [1, 10] -23.1% | outcome (astro)
